Measurements: PubChem BioAssay AID493011 (Sanford-Burnham Center for Chemical Genomics, 2011)
Out of some 330,000 compounds screened, about 1,400 (0.42%) were called active.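 How the source made its calls: active means at least 40% inhibition at 20 µM here, with at most 30% in a related deaminase screen; inactive means the rest.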 The sample as a whole holds a higher share of actives than the screen did.

Biological target: DNA dC->dU-editing enzyme APOBEC-3A (Homo sapiens) (UniProt P31941)
Experiment: blockers of A3A cytidine deamination on DNA – biochemical, FAM/TAMRA oligo cleavage fluorescence, selectivity assay for APOBEC3G inhibitor project, primary screen (AID 493011);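 further: plate controls were A3A with DMSO for no effect and wells lacking A3A enzyme for full effect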
Settings: recombinant A3A, FAM/TAMRA ssDNA deamination fluorescence; at 20 µM; hits give high values

DNA dC->dU-editing enzyme APOBEC-3A (Homo sapiens), sequence (P31941 whole entry, looked up): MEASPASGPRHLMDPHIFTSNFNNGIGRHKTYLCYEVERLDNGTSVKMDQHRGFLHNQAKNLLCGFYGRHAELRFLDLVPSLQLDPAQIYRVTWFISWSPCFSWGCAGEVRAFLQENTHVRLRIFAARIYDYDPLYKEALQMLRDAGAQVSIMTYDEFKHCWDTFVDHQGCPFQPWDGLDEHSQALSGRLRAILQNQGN

inhibition, inactive:
CCS(=O)(=O)C1=NSC2=NC(=O)/C(=C\c3ccc(OS(=O)(=O)c4ccccc4)cc3)C(=N)N21 -0.304%
CC(C)c1ccc(C(=O)NCCCc2ccccc2)cc1 -3.9%
CCc1ccc(NC2Nc3cc(C)nn3S2)cc1 (stereo not drawn) -0.183%
CCOc1ccc(CNC(=O)C2CC(=O)N(C3CCCC3)C2)cc1OC (stereo not drawn) -5.29%
COc1ccc(-c2cc(C(=O)N/N=C/c3cccnc3)c3ccccc3n2)c(OC)c1 1.62%
COC(=O)c1ccc(NC(=O)CSc2nnc(Cc3cccn3C)n2-c2ccc(F)cc2)cc1 -0.405%
Cc1ccc(NC(=O)c2cc([N+](=O)[O-])ccc2Cl)c(O)c1 1.45%
Cc1cc(C)n2nc(C(=O)Oc3ccc4c(c3)OCO4)nc2n1 0.02%
Cc1ccc(C(=O)NC(=S)Nc2ccc3[nH]c(=O)[nH]c3c2)cc1C -1.4%
COc1ccc2[nH]c(=O)c(CNc3ccc(C)c(C)c3)cc2c1 0.515%
CCN(Cc1cc2cc(C)ccc2[nH]c1=O)S(=O)(=O)c1ccccc1 -2.49%
CC1CCCCC1NC(=O)NC(=O)COC(=O)C1=NN(c2ccccc2)C(=O)CC1 (stereo not drawn) 1.05%
COc1ccccc1C(CNC(=O)c1cccc(S(=O)(=O)Nc2ccc(F)cc2)c1)N(C)C (stereo not drawn) -4.98%
O=C(COc1ccccc1)Nc1ccc(C(=O)N2CCCC2)cc1 0.542%
COc1ccc(NC(=O)CSc2nc(C)cs2)cc1 3.79%
O=C(CSc1ccc([N+](=O)[O-])cn1)Nc1ccc(N2CCOCC2)c(Cl)c1 -1.64%
COc1c(C(=O)N2CCCC2)ccc2ccccc12 1.55%
Nc1nnc(SCC(=O)Nc2ccc3nc(SCC(=O)Nc4ccccc4)sc3c2)s1 -1.31%
Cc1cc(=O)[nH]c(SCc2cccc(F)c2)n1 -0.614%
CC[C@]12c3[nH]c4cc(CCC(=O)N(C)C)ccc4c3CCN1C(=O)[C@@H](CC(=O)NCc1ccco1)C[C@@H]2C(=O)N1CCN(C(=O)c2ccco2)CC1 2.69%
CCO[C@H]1OC(C(=O)N2CCN(Cc3ccccc3)CC2)=C[C@@H](c2cn(C(C)=O)c3ccccc23)[C@@H]1CCCO -2.14%
COc1ccc(Cc2nnc(N/N=C/c3ccccc3O)[nH]c2=O)cc1OC -1.76%
CCc1nnc(NC(=O)CCC(=O)N2CCN(c3cc(C)ccc3C)CC2)s1 -1.97%
COc1ccc(CN(C)C(=O)c2cc(-c3ccc(C)cc3C)nc3ccccc23)c(OC)c1OC -0.735%
CC1(C)CC(=O)C(N=Nc2ccc(S(=O)(=O)N3CCCCCC3)cc2)=C(O)C1 -0.085%
CC1CCCCC1NC(=O)CSc1nnc(N)s1 (stereo not drawn) -0.077%
O=[N+]([O-])c1cc(S(=O)(=O)N2CCCC2)ccc1NN=C1CCCC1 -1.16%
COc1ccc(-c2noc(CCC(=O)N3CCN(c4cccc(C)c4)CC3)n2)cc1 3.55%
O=[N+]([O-])c1ccc(N2CCN(CC(O)COc3ccccc3)CC2)cc1 (stereo not drawn) 0.14%
COc1ccccc1CNC(=O)C1CCN(C(=O)[C@@H]2Cc3ccccc3CN2)CC1 -2.15%
Cc1c(NC(=O)C(C)Oc2cccc(Cl)c2)c(=O)n(-c2ccccc2)n1C (stereo not drawn) 2.72%
COc1ccccc1CNC(=O)COC(=O)c1sc(C)nc1C -1.57%
COc1ccc(S(=O)(=O)NCCCCOc2ccc(Cl)cc2)cc1 -0.023%
O=C(Nc1ccccc1)c1cc2ccccc2[nH]1 2.51%
CCN(Cc1ccccc1)C(=O)CN1C(=S)NC(C)(C)CC1C (stereo not drawn) -4.37%
CN(CC(=O)Nc1ccc(F)c(F)c1F)C(=O)C1CC(=O)N(C2CCCC2)C1 (stereo not drawn) 0.598%
O=C(CCC1CCCCC1)Nc1cc(C(F)(F)F)ccc1N1CCOCC1 1.06%
COc1ccccc1N1CCN(C(=O)CCS(=O)(=O)c2ccc3c(c2)NC(=O)C(C)S3)CC1 (stereo not drawn) 0.853%
Cc1cccc(N2C(=O)N3[C@H](c4ccc(F)cc4)[C@@H]4C(=O)N(C5CCCCC5)C(=O)[C@@H]4[C@]3(Cc3ccccc3)C2=O)c1 0.21%
CCN1C(=NCCc2cccnc2)N[C@@H](c2ccccc2)C(C(=O)OC)=C1C 67.6%
CCN1C(=O)N[C@@H](c2ccccc2)[C@H](C(C)=O)[C@H]1C -2%
CC1=C(C(N)=O)C(c2sccc2C)n2nnnc2N1 (stereo not drawn) 0.148%
Cc1cc(Cl)ccc1C(=O)C1CCCN(C(=O)c2nonc2C)C1 (stereo not drawn) -5.04%
Cc1ccccc1-n1c(C)cc(/C=N/NC(=O)c2ccc(CN3CCOCC3)cc2)c1C 0.38%
Cc1cc(=O)cc(C)n1-c1ccc(Cl)c(Cl)c1 1.75%
CCOc1ccc(S(=O)(=O)Nc2ccncc2)c(C)c1C -0.833%
O=C(C[n+]1cc(Br)cc2ccccc21)c1ccc(F)cc1 -1.32%
Fc1cc(Br)ccc1NC(=S)Nc1cccnc1 -0.709%
Cc1ccc(S(=O)(=O)N2CCCCC2)cc1C(=O)N(C)CC(=O)Nc1cccc(F)c1 4.08%
COc1ccc(CC(=O)N2N=C(C)CC2(O)C(F)(F)F)cc1 (stereo not drawn) -1.7%
Cc1cc(SCc2c(F)cccc2Cl)nc(=O)[nH]1 1.16%
CCOC(=O)c1ccccc1NC(=O)CSc1nc2ccccc2c(=O)[nH]1 1.48%
O=C1C2C3C=CC(C4CC34)C2C(=O)N1c1nccs1 (stereo not drawn) 0.014%
Cc1ccc(NS(=O)(=O)c2ccc(C(C)C)cc2)cc1S(=O)(=O)N1CCOCC1 3.31%
COc1ccc(C)cc1NC(=O)c1[nH]c(C)c(C(C)=O)c1C -4.64%
O=C(NC1CC1)C1CCCN(C(=O)NC2CCCCC2)C1 (stereo not drawn) -2.29%
CC1=NN(C(=O)CCCc2ccccc2)C(O)(C(F)(F)F)C1 (stereo not drawn) -5.39%
Cc1c(C)c2ccc(OCC(=O)N3CCN(c4cccc(Cl)c4)CC3)cc2oc1=O 2.08%
COc1ccc(N2C(=O)CC(Nc3ccc(F)cc3)C2=O)c([N+](=O)[O-])c1 (stereo not drawn) -1.69%
Cc1sc2nc(CSCC(=O)NC3CCCCC3)[nH]c(=O)c2c1C -2.29%
CCOc1cccc(OCCCOc2cccc3cccnc23)c1 0.036%
O=S(=O)(Nc1ccccc1N1CCOCC1)c1ccc(Cl)s1 2.47%
CC(C)Oc1ccc(C(CC(=O)N2CCOCC2)C(C)C)cc1 (stereo not drawn) 2.91%
NC(=O)c1ncc(C(F)(F)F)cc1Oc1ccc(F)cc1 2.03%
Cc1nnc(CN(C)Cc2cn[nH]c2-c2ccc(-c3ccccc3)cc2)o1 1.98%
COc1cccc(NC(=O)CCNS(=O)(=O)c2ccc3c(c2)oc(=O)n3C)c1 -2.44%
Cc1ccc(CNC(=O)c2ccc(CS(=O)Cc3cccc(Cl)c3)o2)cc1 (stereo not drawn) -4.67%
C/C(=N\NC(=O)c1cc(-c2ccc(O)cc2)nc2ccccc12)c1cccnc1 -0.382%
Cc1ccc(NC(=O)CN(C)C(=O)COC(=O)C(C)(C)Oc2ccc(Cl)cc2)cc1 1.01%
CN(C)C(=O)Cn1c(=O)n(S(=O)(=O)c2ccccc2)c2ccccc21 0.322%
O=C(COC(=O)/C=C/c1ccc(Br)o1)Nc1cccc(S(=O)(=O)N2CCOCC2)c1 16.5%
CC[C@]1(C(=O)OC)[C@H]2C(=O)N(C)C(=O)[C@H]2[C@H]2CN(C)C(=NCc3ccccc3)N21 2.1%
Cc1ccc(C(=O)N/N=C/c2cccc3ccccc23)cn1 -4.44%
O=C(CN(CC1CCCO1)C(=O)CNS(=O)(=O)c1ccccc1)NCc1ccccc1 (stereo not drawn) -2.59%
CCn1c(=O)c(=O)[nH]c2c(=O)oc3ccc(S(=O)(=O)Nc4ccc(OC)cc4)cc3c21 -3.37%

inhibition, active:
O=C(COC(=O)c1cnc(Cl)c(Cl)c1)NCc1ccco1 50.6%
CCCCNC(=O)CSc1nc2ccc(NC(=O)CSc3nnc(N)s3)cc2s1 75.7%
O=C(CSc1nccc(=O)[nH]1)Nc1ccc(N2CCOCC2)c(Cl)c1 50%
Cc1csc(SCC(=O)Nc2sccc2C#N)n1 67.3%
COc1ccc2[nH]c(=O)c(-c3noc(-c4ccc(F)cc4)n3)cc2c1 70.7%
CCCc1nc(-c2cc3cc(C)ccc3[nH]c2=O)no1 40.2%
CC[n+]1cc(C)ccc1/C=C/c1ccc(N(C)C)cc1 64.4%
CC(Oc1ccc(F)cc1)C(=O)Nc1cc(S(=O)(=O)N2CCOCC2)ccc1N1CCN(C)CC1 (stereo not drawn) 63.9%
O=C1c2oc3ccccc3c(=O)c2C(c2cccc(O)c2)N1c1ccccn1 (stereo not drawn) 51.3%
COc1ccc(C)cc1NC(=O)CCCN1C(=O)NC(C)(C)C1=O 47.3%
CCN1C(=NCCc2cccnc2)N[C@@H](c2ccccc2)[C@H](C(=O)OC)[C@H]1C 68.2%
Cc1cc(/C=N/NC(=O)CC2(C)OCCO2)c(C)n1-c1ccc(Cl)c(Cl)c1 56.8%
COCCCn1c(Cc2csc(Nc3cccc(Cl)c3)n2)nnc1SCC(=O)OC1CCCCC1 50.4%
N#Cc1ccccc1CN1C(=O)S/C(=C/c2cccn2-c2cccc(C(=O)O)c2)C1=O 74.4%
O=C(c1ccc(CS(=O)(=O)c2ccccc2)o1)N1CCN(c2ccccc2)CC1 40%
C[n+]1ccc(C(=O)NCc2ccccc2)cc1 77.2%
CC(=O)Nc1ccc(NC(=O)C2CCCN(S(=O)(=O)c3ccc(Cl)cc3)C2)cc1 (stereo not drawn) 94.5%
COc1cccc(NC(C)=[N+](C)CCNS(=O)(=O)c2ccc(Cl)cc2)c1 52.2%
